Experimental data as given in PubChem BioAssay AID1347416 (National Center for Advancing Translational Sciences (NCATS), 2020).
Out of some 4,100 compounds screened, about 1,600 (39%) were called active. Inconclusive results (about 25%) are left out. The call rests on the fitted dose curve; in most records, active means well fitted inhibition curve with a large enough effect; inconclusive means small, poorly fitted or top-dose-only effect; inactive means no such curve, though single readings can be large or run the other way. Some of the results follow.

assay: qHTS Validation assay for Inhibitors of Plasmodium falciparum Dd2 growth in vitro; further: nearly all actives have a fitted effect of over 70% in size; details: P. falciparum Dd2 in RBCs, SYBR Green growth, 72 h; series mostly up to 28.7 µM; activity change, negative = inhibition: at the top concentration
Method in brief: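 P. falciparum Dd2-infected red blood cells (2.5% hematocrit, 0.3% parasitemia) grown 72 h at 37 °C under 5% O2 with compounds in a titration, 29 uM to 0.5 nM final. Growth read as SYBR Green-1 fluorescence after ~16 h lysis; artesunate 300 nM as positive control.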
On the % scale 0 is the no-effect control and ±100 the full control effect; potency means the concentration at half of the fitted maximal effect.

Row | SMILES | Potency | activity change, negative = inhibition
1 | CCc1c(C)c2ccc3c(c2oc1=O)CN(Cc1ccccc1)CO3 | 2.11 µM (active) | –
2 | COc1ccc(CCNC(=O)CCn2c(=O)c3ccccc3n(Cc3cc(C)ccc3C)c2=O)cc1OC | – | 10.4% (inactive)
3 | CCC(C)c1ccc(N(C(=O)c2ccco2)C(C(=O)NC2CCCC2)c2cccnc2)cc1 (centres undefined) | 6.68 µM (active) | –
4 | Cc1n[nH]c(=S)n(/N=C/c2cccs2)c1=O | – | 16.4% (inactive)
5 | CCOC(=O)c1nnn(-c2nonc2N)c1-c1ccc(C)cc1 | 5.31 µM (active) | –
6 | CC1CCN(c2nc3ccc(C(=O)O)cc3s2)CC1 | – | 68.3% (inactive)
7 | Cc1cccc(N2CCN(c3cccc(C)c3)C2c2cccnc2)c1 | 5.96 µM (active) | –
8 | CCOC(=O)c1nnn(-c2nonc2N)c1-c1ccc(Br)cc1 | 2.66 µM (active) | –
9 | CC(C)(C)n1nnnc1C(c1cccnc1)N(Cc1ccccc1)Cc1ccco1 (centres undefined) | 5.31 µM (active) | –
10 | CCCc1nnc([C@H]2CCN(C(=O)c3ccccc3)C2)o1 | – | -19.5% [at 57.5 µM] (inactive)
11 | CCOc1cccc(C2c3[nH]c4ccccc4c3CCN2C(=O)CSCc2ccc(F)cc2)c1 (centres undefined) | 15 µM (active) | –
12 | CCCn1cc(SCC(=O)NCc2ccco2)c2ccccc21 | 8.41 µM (active) | –
13 | Cc1cccc2cc(CN(Cc3ccco3)C(c3nnnn3CCc3ccccc3)C(C)C)c(=O)[nH]c12 (centres undefined) | 10.6 µM (active) | –
14 | O=C(Nc1ccc(F)cc1)Nc1nnc(SCC(=O)N2CCCCC2)s1 | – | -27.1% (inactive)
15 | CC(C)C(=O)NC(c1ccc([N+](=O)[O-])cc1)c1c(O)ccc2ccccc12 (centres undefined) | 13.3 µM (active) | –
16 | O=C(c1nc(-c2cccc(C(F)(F)F)c2)c2cnccn12)N1CCCC1 | 10.6 µM (active) | –
17 | C=CCOC(=O)C1=C[C@@H](c2ccc(C(F)(F)F)cc2)[C@H](CCCO)[C@@H](OCC)O1 | 7.5 µM (active) | –
18 | Cc1noc(C)c1-c1cc2c(cc(C)n2CCN(C)C)c(-c2cccc(O)c2)n1 | 17.2 µM (active) | –
19 | COC(=O)c1ccc2nc(C[C@@H]3C[C@@H](C(C)C)[C@H](CNC4CCCCC4)C=C3C)[nH]c2c1 | 8.41 µM (active) | –
20 | COc1cccc(C2C(C(=O)Nc3ccc(C)cc3C)=C(C)Nc3c(C(=O)Nc4ccccc4)cnn32)c1 (centres undefined) | 2.11 µM (active) | –
21 | O[C@H]1[C@H](NCc2ccc(-c3ccccc3)cc2)[C@H]2CO[C@H](O2)[C@@H]1Oc1ccccc1 | – | -7.84% [at 43.1 µM] (inactive)
22 | Cc1ccccc1CN1C[C@@H]2C[C@@H](c3cn[nH]c3-c3ccccc3)N3CCC[C@@]23C1=O | 15 µM (active) | –
23 | COc1ccc(N(CC(=O)NCc2ccccc2)C(=O)CCC(=O)Nc2cc(C)ccn2)c(OC)c1 | 10.6 µM (active) | –
24 | COc1ccc(-c2noc(-c3cccn3CC(=O)Nc3ccccc3F)n2)cc1F | 4.22 µM (active) | –

Row | SMILES | Potency | activity change, negative = inhibition
25 | COc1ccc(O)c(C(=O)c2cnc3c(c2)c(-c2ccc(F)cc2)c(C#N)c(=O)n3C)c1 | 5.96 µM (active) | –
26 | CCOc1cc(C2NC(=O)c3c(sc4c3CCN(C)C4)N2)ccc1OC(=O)c1ccccc1Cl (centres undefined) | – | 28.3% (inactive)
27 | COc1ccc2nc3oc(C(=O)NCc4cccs4)cc3cc2c1 | – | 1.28% (inactive)
28 | CCc1cc2c(=O)c(-c3cnn(-c4ccccc4)c3)c(C)oc2c(CN2CCCCC2)c1O | 1.33 µM (active) | –
29 | Cc1noc(C)c1-c1cc2cc(CN(C)C)oc2c(Nc2cccnc2)n1 | 12.2 µM (active) | –
30 | CCOC(=O)c1nnn(-c2nonc2N)c1-c1ccc(Cl)cc1 | 5.31 µM (active) | –
31 | COc1ccc(-c2ccccc2NC(=O)C2CCCN(Cc3c(O)cccc3OC)C2)cc1 (centres undefined) | 2.11 µM (active) | –
32 | O=C(CCC1CCCN(Cc2cccn2-c2cccnc2)C1)Nc1ccccc1F (centres undefined) | 6.68 µM (active) | –
33 | Nc1nc(N)c2cc(Sc3ccc4ccccc4c3)ccc2n1 | 1.33 µM (active) | –
34 | CCc1ccc(OCC(=O)N(Cc2ccc(C(C)C)cc2)C2CCS(=O)(=O)C2)cc1 (centres undefined) | – | -21.5% (inactive)
35 | CCOc1ccc(NC(=O)c2ccc3c(c2)N(C)C2CCCN2C3=O)cc1 (centres undefined) | – | 0% (inactive)
36 | CCOC(=O)c1nnn(-c2nonc2N)c1-c1ccc(OC)cc1 | 5.31 µM (active) | –
37 | CCS(=O)(=O)N1CC(F)(F)C[C@H]1c1nc(CCOC)no1 | – | 13.7% (inactive)
38 | CCOC(=O)c1c(NC(=O)COc2ccc(F)cc2)sc2c1CCC(C)C2 (centres undefined) | – | 21.2% (inactive)
39 | O=C(Nc1ccccc1)N1CCC(N2CC(OCC3CC3)C23CCOCC3)CC1 (centres undefined) | – | -22.8% (inactive)
40 | CC1CCc2cc(F)ccc2N1C(=O)CSc1nnc2c(n1)[nH]c1ccccc12 (centres undefined) | 7.5 µM (active) | –
41 | COc1ccc(C(CCN2CCN(c3ccccc3)CC2)c2c(O)cc(OC)cc2OC)cc1 (centres undefined) | 0.944 µM (active) | –
42 | CCCc1nnc(C[C@@H]2C[C@@H](C(C)C)[C@H](CN3CCC[C@H]3CO)C=C2C)o1 | 17.2 µM (active) | –
43 | Cc1ccc(CN2CCc3nc(C4CC4)nc(-c4ccc(O)cc4)c3CC2)cc1 | 4.73 µM (active) | –
44 | COc1ccc(-c2noc(CCCC(=O)N3CCCC3c3nc(C4CCOCC4)no3)n2)cc1OC (centres undefined) | – | -2.3% (inactive)
45 | COCCNC(=O)c1ccc(OC2CCN(C/C=C/c3ccc(F)cc3)CC2)c(Cl)c1 | 10.6 µM (active) | –
46 | CCOCCCn1c(=N)c(C(=O)NCc2cccnc2)cc2c(=O)n3ccccc3nc21 | – | 35.7% (inactive)
47 | Cc1cc(C)cc(N2CCN(c3cc(C4CC(O)C4)nc(C)n3)CC2=O)c1 (centres undefined) | – | 6.34% (inactive)
48 | CN1CCN(c2nc(Nc3ccc(O)cc3)nc3ccccc23)CC1 | 4.22 µM (active) | –

Row | SMILES | Potency | activity change, negative = inhibition
49 | Cc1oc2ccc(O)c(CN3CCCCCC3)c2c1C(=O)Nc1cccc(Cl)c1C | 0.842 µM (active) | –
50 | CCCCn1cc(S(=O)(=O)c2ccc(Cl)cc2)c(=O)c2cc(F)c(N3CCCCC3)cc21 | 15 µM (active) | –
51 | CC(C)c1cccc(NC(=O)C2CCN(C(=O)c3ncn4c3COC(c3ccccc3)C4)CC2)c1 (centres undefined) | – | 1.07% (inactive)
52 | COc1ccccc1C(=O)NCc1nnc2ccc(-c3ccc(C)cc3)nn12 | – | 0% (inactive)
53 | CCCOC(=O)c1c(NC(=O)C(C)Sc2nc(-c3ccccc3)cc(C(F)(F)F)n2)sc(C(=O)N(C)C)c1C (centres undefined) | 1.68 µM (active) | –
54 | COc1ccc(CCn2c(=N)c(C(=O)NCc3ccco3)cc3c(=O)n4cccc(C)c4nc32)cc1 | 1.68 µM (active) | –
55 | CCCSc1ccc([C@H]2N[C@@](Cc3ccccc3)(C(=O)OC)[C@H]3C(=O)N(CC)C(=O)[C@@H]23)cc1 | 5.31 µM (active) | –
56 | O=C(C1CCCC1)N1CCN(c2nnc3c(Cl)cccn23)CC1 | – | -1.29% (inactive)
57 | CCN(CC)C(=O)c1sc(NC(=O)C(C)Sc2nc(-c3ccccc3)cc(C(F)(F)F)n2)c(C(=O)OC)c1C (centres undefined) | 0.596 µM (active) | –
58 | CN(C)C(=O)c1ccc(N2CCC(NCCC3=CC[C@H]4C[C@@H]3C4(C)C)CC2)cc1 | – | 0% (inactive)
59 | O=C1Nc2ccc(-c3ccc(Cl)cc3)cc2C(=O)N2CCN(C(=O)c3ccccc3)C[C@H]12 | – | -13.6% (inactive)
60 | Cc1ccccc1N(C(=O)c1snc(C(N)=O)c1N)C(C(=O)NCC1CCCO1)c1ccc(N(C)C)cc1 (centres undefined) | 7.5 µM (active) | –
61 | CCC(C)c1ccc(NC(=O)c2cccnc2)cc1 (centres undefined) | – | -5.75% (inactive)
62 | CN1CCNc2nc(COc3ccc(Oc4ccccc4)cc3)n(Cc3ccccc3)c2C1=O | – | -10.4% (inactive)
63 | CC(=O)Oc1ccc2ccccc2c1C(NC(=O)C(C)C)c1cccc([N+](=O)[O-])c1 (centres undefined) | 16.8 µM (active) | –
64 | C=C[C@]1(C)C[C@@H](OC(=O)CSC(C)(C)CNC(=O)[C@H](N)C(C)C)[C@]2(C)[C@H](C)CC[C@]3(CCC(=O)[C@H]32)[C@@H](C)[C@@H]1O | 8.41 µM (active) | –
65 | Cc1ccc(S(=O)(=O)Nc2ccc(-c3cn4ccc(C)cc4n3)cc2)cc1 | 6.68 µM (active) | –
66 | NS(=O)(=O)c1ccc(N/N=C/c2cn(-c3ccccc3)nc2-c2cccs2)cc1 | 0.335 µM (active) | –
67 | CCc1nc2c(c(-c3ccc(O)cc3)n1)CCN(Cc1ccccc1C(F)(F)F)CC2 | 2.99 µM (active) | –
68 | Cc1cc(N2CCN(C)CC2)nc2ccc(NC(=O)Nc3cccc(Cl)c3)cc12 | 4.22 µM (active) | –
69 | COc1ccc(C(=O)N2CCC(c3nc(C4CCOCC4)no3)CC2)cn1 | – | 2.15% (inactive)
70 | CCSc1nnc(SCC(=O)c2c(N)n(C)c(=O)n(C)c2=O)s1 | – | -13.4% (inactive)
71 | COc1ccc(-c2noc(-c3cccn3CC(=O)N(C)c3ccc(F)cc3)n2)cc1F | – | -29.9% (inactive)
72 | CCN1CCN(Cc2ccc(NC(=O)c3cc(NC(=O)c4nccnc4N)cc(OC)c3)cc2C(F)(F)F)CC1 | 4.73 µM (active) | –

Row | SMILES | Potency | activity change, negative = inhibition
73 | CCn1nccc1C(=O)N1CCC(C(=O)N2CCCCCCNC(=O)CC2)CC1 | – | 4.4% (inactive)
74 | CCN1CCC(OCCCNC(=O)C2(CCO)CC23CCOCC3)CC1 (centres undefined) | – | 10.7% (inactive)
75 | COc1ccc(-n2nc(C)c([C@@H]3C=C[C@@H](NCc4cccc(Cl)c4)C3)c2C)cc1 | 1.37 µM (active) | –
76 | O=C(COc1ccc2ccccc2c1)Nc1nccs1 | – | 15.3% (inactive)
77 | Cc1noc(-c2cn(C3CCN(C(=O)c4ccc(C)s4)C3)nn2)n1 (centres undefined) | – | 30% (inactive)
78 | CC(C)(C)c1ccc(C(=O)N2CCN(Cc3cc(=O)n4nc(-c5ccccc5F)sc4n3)CC2)cc1 | – | 19% (inactive)
79 | CC(C)CN1C(=O)c2cccn2CC1C(=O)O (centres undefined) | – | 31.9% (inactive)
80 | CC(C)CCN1CCC(N2CCN(S(=O)(=O)c3ccc4c(c3)CCCC4)CC2)C1=O (centres undefined) | 9.44 µM (active) | –
81 | COc1ccccc1N(CC(=O)Nc1cc(C)cc(C)c1)S(C)(=O)=O | – | 20.6% (inactive)
82 | Cc1cn2nc(C(=O)NCc3ccccn3)cc2c(=O)[nH]1 | – | 6.06% (inactive)
83 | N#Cc1cc(C#N)c(N2CCN(c3cccc(Cl)n3)CC2)nc1N | 3.35 µM (active) | –
84 | CCOc1ccc(NC(=O)c2nnn3cc(C)[nH]c(=O)c23)cc1 | 10.6 µM (active) | –
85 | COC1C(=O)N(c2cccc(F)c2)C12CCN(C(=O)c1cc3ccccc3[nH]1)CC2 (centres undefined) | – | -71.7% (inactive)
86 | CNCC(=O)N1CCC2(CC1)CN(Cc1ccccc1)CC2CO (centres undefined) | – | 8.38% (inactive)
87 | Cc1nc2sc(C(c3ccco3)N3CCN(C(c4ccccc4)c4ccccc4)CC3)c(O)n2n1 (centres undefined) | 5.96 µM (active) | –
88 | COc1ccc(-c2cc(=O)oc3c4c(ccc23)OCN(Cc2ccccc2)C4)cc1 | 2.99 µM (active) | –
89 | CCOc1ccc(C2Cn3nnc(-c4nc(-c5ccsc5)no4)c3CO2)cc1 (centres undefined) | – | 12.1% (inactive)
90 | CN1CCCCC(CC(=O)NCCc2ccccc2)C1=O (centres undefined) | – | 19.6% (inactive)
91 | Cn1c(=O)[nH]c2nnc(-c3ccc(Cl)c(Cl)c3)nc2c1=O | 8.41 µM (active) | –
92 | CN(C)C(=O)N1CCCC(C(=O)NCc2nc(C3CCCCC3)no2)C1 (centres undefined) | – | 36.9% (inactive)
93 | CCCCC(=O)NC(c1ccccc1OC)c1ccc2cccnc2c1O (centres undefined) | 5.31 µM (active) | –
94 | O=C(c1ccc(-c2ncc3cnc(-c4ccccc4)cn23)cc1)N1CCc2cccnc21 | 17.2 µM (active) | –
